Our source for the binding signal values is PMC10726135, “HNF4α isoforms regulate the circadian balance between carbohydrate and lipid metabolism in the liver”.

Over roughly 18,000 sequences, “log2 normalized intensity” has its median near 0.36; the highest 2% begin near 7.3. This excerpt belongs to a sample that is enriched for the highest values.

The target of this assay is T1, HNF4alpha8 (COS-7 nuclear extract) (Homo sapiens, UniProt P41235-5 1-452).
T1 sequence: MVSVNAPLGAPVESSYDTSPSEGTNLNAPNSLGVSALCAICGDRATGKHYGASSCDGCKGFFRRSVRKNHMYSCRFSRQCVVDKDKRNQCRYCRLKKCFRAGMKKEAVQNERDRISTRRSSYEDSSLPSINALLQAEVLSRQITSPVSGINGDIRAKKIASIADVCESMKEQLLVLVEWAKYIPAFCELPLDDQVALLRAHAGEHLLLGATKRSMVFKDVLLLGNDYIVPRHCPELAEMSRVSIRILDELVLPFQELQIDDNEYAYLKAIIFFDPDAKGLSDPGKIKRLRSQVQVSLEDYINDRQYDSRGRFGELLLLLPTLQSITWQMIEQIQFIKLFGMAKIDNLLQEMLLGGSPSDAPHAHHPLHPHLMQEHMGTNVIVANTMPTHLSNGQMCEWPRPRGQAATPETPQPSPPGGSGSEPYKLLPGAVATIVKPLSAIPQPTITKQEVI
Briefly: protein-binding microarray; COS-7 nuclear extract on double-stranded Agilent 4x180k PBM; binding buffer, salt, pH and temperature not given in the material; high values mean tight binding. As to conditions: chain copies: 2; label: 3' end of strand 1 on the slide; dsDNA, one strand shown. Put shortly:
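Nuclear extracts came from COS-7 cells transiently transfected by CaPO4 with a human HNF4α isoform expression vector. They were applied to a custom Agilent SurePrint G3 4x180k array of ~60-nt oligonucleotides, made double-stranded, with ~44,000 test sequences spotted in quadruplicate. Bound HNF4α was imaged at 2-µm resolution on an Agilent G2565CA scanner. Binding signal was taken as background-corrected, normalized gProcessedSignal from Agilent software.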
For the sequence “GTCCTTCCCAAGTCCTGCATGTGTTCACACGCCTAGGGAGATTAGAGTATCGGTCGA”, the binding signal was 1.21 log2 normalized intensity.

As to “AGGTGCAAAGTACATATTTACTTACCTTTTGCCTAGGGAGATTAGAGTATCGGTCGA”, the binding signal was 3.68 log2 normalized intensity.

As to “TGTGCTGCCCCCGATAGCACTATTAGTCTTGCCTAGGGAGATTAGAGTATCGGTCGA”, the binding signal is 3.06 log2 normalized intensity.

Take “TGGGAGCAAAGGTCAAGAGTTTTAAAGTATGCCTAGGGAGATTAGAGTATCGGTCGA”: the binding signal was determined as 5.47 log2 normalized intensity.

With “TGGACAACTGTACTTTGGACTGGGGACCTGGCCTAGGGAGATTAGAGTATCGGTCGA”, the binding signal worked out at 6.02 log2 normalized intensity.

For “CCTTTGACCTTCGGCTTCCCCAGAGAAAGAGCCTAGGGAGATTAGAGTATCGGTCGA”, the binding signal is 3.38 log2 normalized intensity.

In the case of “TTGAATTCCTTCTTCTTCTGGGGACTTCGGGCCTAGGGAGATTAGAGTATCGGTCGA”, the binding signal is 2.16 log2 normalized intensity.

As for “CACACTGCAGCAAAACTTTAGGACTTTGAAGCCTAGGGAGATTAGAGTATCGGTCGA”, the binding signal turned out to be 4.12 log2 normalized intensity.

For the sequence “GCCACATCCTGTCTCCTTTAACCTTCATTCGCCTAGGGAGATTAGAGTATCGGTCGA”, the binding signal was determined as 1.97 log2 normalized intensity.

On to “GACTATTTTATTTTCCCCCTTTGAAGTCTGGCCTAGGGAGATTAGAGTATCGGTCGA”, for which the binding signal is 3.2 log2 normalized intensity.

Take “TAGGGAAAATAGTGACCCTGTCTCTCAGTCGCCTAGGGAGATTAGAGTATCGGTCGA”: the binding signal is 1.62 log2 normalized intensity.

For the sequence “ATGGGACCTTTGCCCTTCTTGTTAACCTCCGCCTAGGGAGATTAGAGTATCGGTCGA”, the binding signal amounted to 4.54 log2 normalized intensity.

Regarding “CCTTTGCACCAGAGATAATATGCTTACTTAGCCTAGGGAGATTAGAGTATCGGTCGA”, the binding signal worked out at 0.614 log2 normalized intensity.

Consider “TTCCTCCAGCCTGTCGGAATTTGCCCTGTGGCCTAGGGAGATTAGAGTATCGGTCGA”, for which the binding signal is 5.15 log2 normalized intensity.

As to “GGTCTGTTTGTGAAACAGTGGGCAATATGAGCCTAGGGAGATTAGAGTATCGGTCGA”, the binding signal was 1.18 log2 normalized intensity.

For the sequence “TTAGGATGACCTTTAGATTCTTACAGGCAAGCCTAGGGAGATTAGAGTATCGGTCGA”, the binding signal was determined as 4.57 log2 normalized intensity.

For the sequence “AGGGATTTCAGTGCCCTCATAAGAGACTTTGCCTAGGGAGATTAGAGTATCGGTCGA”, the binding signal was found to be 2.22 log2 normalized intensity.

“GGCAAGATTTTGTCCTGAGTTATTGGAAGAGCCTAGGGAGATTAGAGTATCGGTCGA”: the binding signal amounted to 0.282 log2 normalized intensity.

As for “TACAGGGAGCTATTCTTTAACCAGAGTCTAGCCTAGGGAGATTAGAGTATCGGTCGA”, the binding signal stood at -0.822 log2 normalized intensity.

In the case of “AGAGGACAGAAGAAGGAAAAGGCCTGACCTGCCTAGGGAGATTAGAGTATCGGTCGA”, the binding signal worked out at 1.07 log2 normalized intensity.

As for “GTCCCAGGGCAAAGGTCACCAGCTAAGCTGGCCTAGGGAGATTAGAGTATCGGTCGA”, the binding signal is 6.21 log2 normalized intensity.

As for “AGGGGCTATTTCTGACCTTTGCACCAGAGAGCCTAGGGAGATTAGAGTATCGGTCGA”, the binding signal came to 7.69 log2 normalized intensity.

With “ATAGCGCCCACACTGCCCATCCCCACTGAAGCCTAGGGAGATTAGAGTATCGGTCGA”, the binding signal amounted to 3.12 log2 normalized intensity.

For “GCTCAGCTGGTTGCCCCTTTGACCCTCGGGGCCTAGGGAGATTAGAGTATCGGTCGA”, the binding signal was 7.06 log2 normalized intensity.

On to “GAGAGTTCCCTTGGAATGCCAGATGACCTTGCCTAGGGAGATTAGAGTATCGGTCGA”, for which the binding signal is 4.6 log2 normalized intensity.

For “CAATCCCATGACCTTTGTACTAATGATTTGGCCTAGGGAGATTAGAGTATCGGTCGA”, the binding signal was 6.73 log2 normalized intensity.

Take “AGCATATTTGGCCACATCCTGTCTCCTTTAGCCTAGGGAGATTAGAGTATCGGTCGA”: the binding signal worked out at 1.11 log2 normalized intensity.

With “AGATTCTTTCTTCCTTTTGAAAAAGTGAGTGCCTAGGGAGATTAGAGTATCGGTCGA”, the binding signal is 0.567 log2 normalized intensity.

On to “CCCCTCAGTTTTTCTCTTTTGACCTTTGGAGCCTAGGGAGATTAGAGTATCGGTCGA”, for which the binding signal worked out at 9.54 log2 normalized intensity.

As for “GGATATTTGATCAAAGGTCAGCTCTCCTTTGCCTAGGGAGATTAGAGTATCGGTCGA”, the binding signal was found to be 5.11 log2 normalized intensity.

For “TACTTTGGACTGGGGACCTGGTCTGAGATAGCCTAGGGAGATTAGAGTATCGGTCGA”, the binding signal is 1.25 log2 normalized intensity.

For the sequence “CCCTCCCTAAATCCAGAGGTATTTGGCCCAGCCTAGGGAGATTAGAGTATCGGTCGA”, the binding signal came out at 1.83 log2 normalized intensity.

Regarding “TCTTAGGAAAGAACAGGTCAAAGGTCAGTTGCCTAGGGAGATTAGAGTATCGGTCGA”, the binding signal was 9.61 log2 normalized intensity.

In the case of “GTTATCTATGGAACATGGACTTTGAACCTCGCCTAGGGAGATTAGAGTATCGGTCGA”, the binding signal stood at 10.9 log2 normalized intensity.

For the sequence “TCACAAAGGGCTGAGGTTAAAGTCCACATTGCCTAGGGAGATTAGAGTATCGGTCGA”, the binding signal amounted to 8.03 log2 normalized intensity.

“CCCATCGACCTTTGCTCCCGACTCTGAGGCGCCTAGGGAGATTAGAGTATCGGTCGA”: the binding signal was determined as 5.95 log2 normalized intensity.

With “TGGTGCAAAGGTCAGGACAAGGCTCTGGTGGCCTAGGGAGATTAGAGTATCGGTCGA”, the binding signal amounted to 4.55 log2 normalized intensity.

On to “CTTCCATATAACCCTTGAACCTTCTTCTTGGCCTAGGGAGATTAGAGTATCGGTCGA”, for which the binding signal came out at 4.81 log2 normalized intensity.

“GATAGATATGTTGAAGTGACTAAATGAGAAGCCTAGGGAGATTAGAGTATCGGTCGA”: the binding signal was -0.611 log2 normalized intensity.

On to “CATCGGACTTTGATCTGCCACATACCTTTAGCCTAGGGAGATTAGAGTATCGGTCGA”, for which the binding signal was 5.04 log2 normalized intensity.

For the sequence “GGTTGTAAAATGAGGTCAGCATGGTGGGAGGCCTAGGGAGATTAGAGTATCGGTCGA”, the binding signal is 1.04 log2 normalized intensity.

For “AGAACCTGCCCATGACCTTTGGACTGTGACGCCTAGGGAGATTAGAGTATCGGTCGA”, the binding signal is 10.2 log2 normalized intensity.

In the case of “TCTGCAAGGCAACTGACCTTTGGATCTGGGGCCTAGGGAGATTAGAGTATCGGTCGA”, the binding signal is 8.01 log2 normalized intensity.

“TCATTTCTGCTTGCAACCAAAGGAGTCCTGGCCTAGGGAGATTAGAGTATCGGTCGA”: the binding signal was -0.447 log2 normalized intensity.

On to “GGGGCCCCATCGACCTTTGCTCCCGACTCTGCCTAGGGAGATTAGAGTATCGGTCGA”, for which the binding signal worked out at 8.88 log2 normalized intensity.

For “TCCAGTGGACATTGGCCCTTTGACCTTTAAGCCTAGGGAGATTAGAGTATCGGTCGA”, the binding signal was found to be 8.05 log2 normalized intensity.

Turning to “AGGTGTAACCTGCTCTCTCATGCCCTTTGCGCCTAGGGAGATTAGAGTATCGGTCGA”, the binding signal was 4.81 log2 normalized intensity.

As to “CCTCCAGCTCTTTTGAACCCAAGGCCAAACGCCTAGGGAGATTAGAGTATCGGTCGA”, the binding signal is 2.07 log2 normalized intensity.
